# Measurements from PubChem BioAssay.
# Where “and” joins values, the source holds several entries; their conditions need not be identical. Equal values may be shown once. A structure can be active in one record and inactive in another. Calls of active or inactive are those of the source.
# Key:
# [1] = system: PRMT1 (protein arginine N-methyltransferase 1); test: small molecules binding arginine methyltransferase PRMT1 – biochemical, small-molecule microarray, 635 nm fluorescence, primary screen (AID 1088); conditions: higher = more signal;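 also: binding of Prmt1 protein to compounds spotted on small-molecule microarray slides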
# [2] = growth effects on S. cerevisiae YJM789 – YJM789 clinical isolate, OD600, 24 h, basal, primary screen (AID 1089); conditions: higher = more signal, called active from +8 up or from −8 down;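 also: growth of clinical yeast isolate S. cerevisiae YJM 789 seeded 1000 cells per well; test concentration not given here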
# [3] = S. pombe growth modifiers, basal conditions – strain 972, OD600, 24 h, no modulator, primary screen (AID 1090);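 also: basal condition with compound alone and no growth modifier present; test concentration not given here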; conditions: S. pombe 972 growth, higher = more signal, called active from +8 up or from −8 down
# [4] = budding yeast growth modifiers under rapamycin – strain BY4716, OD600, 96 h, primary screen (AID 1091); also: test concentration not given here; conditions: S. cerevisiae BY4716 + rapamycin, higher = more signal, called active from +8 up or from −8 down
# [5] = target: Torsin-1A-interacting protein 2 (Homo sapiens) (UniProt Q8NFQ8); test: small molecules binding lysate-expressed LULL1 – cell lysate, human LULL1 lysate, 635/667 nm fluorescence, primary screen (AID 1092); conditions: small-molecule microarray, hLULL1 lysate binding, 635 nm fluorescence; higher = more signal;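 also: probe is lysate of COS7 cells overexpressing human LULL1; score merges per-feature 667 nm fluorescence with signal-to-noise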
# Sequence of Torsin-1A-interacting protein 2 (Homo sapiens) (Q8NFQ8 whole entry, looked up): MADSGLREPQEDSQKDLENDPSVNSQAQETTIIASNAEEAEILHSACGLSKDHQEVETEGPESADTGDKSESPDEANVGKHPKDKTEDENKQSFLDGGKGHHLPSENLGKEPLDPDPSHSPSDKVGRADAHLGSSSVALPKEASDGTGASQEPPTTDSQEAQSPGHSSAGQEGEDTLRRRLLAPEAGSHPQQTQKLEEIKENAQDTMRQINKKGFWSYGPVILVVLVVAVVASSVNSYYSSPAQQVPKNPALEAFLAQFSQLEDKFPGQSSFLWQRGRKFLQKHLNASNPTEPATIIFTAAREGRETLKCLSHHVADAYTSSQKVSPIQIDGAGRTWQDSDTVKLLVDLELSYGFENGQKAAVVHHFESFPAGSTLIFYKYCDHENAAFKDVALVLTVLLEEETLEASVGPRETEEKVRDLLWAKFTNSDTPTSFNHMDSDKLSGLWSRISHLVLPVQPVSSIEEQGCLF
# [6] = optical density change of DRC41 E. coli – strain DRC41, OD650, 24 h, E. coli filamentation project, primary screen (AID 1093);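 also: MC1000 strain lacking acrAB efflux and sulA so SOS filamentation is blocked; test concentration not given here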; conditions: E. coli DRC41 growth, higher = more signal, called active from +8 up or from −8 down
# [7] = probe aLefty2 binding to arrayed compounds – biochemical, biotinylated probe, 635/667 nm fluorescence, primary screen (AID 1094); conditions: small-molecule microarray, higher = more signal;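 also: score merges spot fluorescence near 667 nm with spot signal-to-noise ratio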
# [8] = system: Noggin (protein binding on small-molecule microarray); test: small molecules binding Noggin protein – biochemical, 635/667 nm fluorescence, primary screen (AID 1095); conditions: 635 nm fluorescence, higher = more signal;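 also: score merges 667 nm feature fluorescence with signal to noise over triplicate slides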
# [9] = target: Neurogenic locus notch homolog protein 3 (Homo sapiens) (UniProt Q9UM47); test: small molecules binding NOTCH3 protein – biochemical, 635/667 nm fluorescence, primary screen (AID 1096); conditions: small-molecule microarray, 635 nm fluorescence, higher = more signal
# Sequence of Neurogenic locus notch homolog protein 3 (Homo sapiens) (Q9UM47 whole entry, looked up): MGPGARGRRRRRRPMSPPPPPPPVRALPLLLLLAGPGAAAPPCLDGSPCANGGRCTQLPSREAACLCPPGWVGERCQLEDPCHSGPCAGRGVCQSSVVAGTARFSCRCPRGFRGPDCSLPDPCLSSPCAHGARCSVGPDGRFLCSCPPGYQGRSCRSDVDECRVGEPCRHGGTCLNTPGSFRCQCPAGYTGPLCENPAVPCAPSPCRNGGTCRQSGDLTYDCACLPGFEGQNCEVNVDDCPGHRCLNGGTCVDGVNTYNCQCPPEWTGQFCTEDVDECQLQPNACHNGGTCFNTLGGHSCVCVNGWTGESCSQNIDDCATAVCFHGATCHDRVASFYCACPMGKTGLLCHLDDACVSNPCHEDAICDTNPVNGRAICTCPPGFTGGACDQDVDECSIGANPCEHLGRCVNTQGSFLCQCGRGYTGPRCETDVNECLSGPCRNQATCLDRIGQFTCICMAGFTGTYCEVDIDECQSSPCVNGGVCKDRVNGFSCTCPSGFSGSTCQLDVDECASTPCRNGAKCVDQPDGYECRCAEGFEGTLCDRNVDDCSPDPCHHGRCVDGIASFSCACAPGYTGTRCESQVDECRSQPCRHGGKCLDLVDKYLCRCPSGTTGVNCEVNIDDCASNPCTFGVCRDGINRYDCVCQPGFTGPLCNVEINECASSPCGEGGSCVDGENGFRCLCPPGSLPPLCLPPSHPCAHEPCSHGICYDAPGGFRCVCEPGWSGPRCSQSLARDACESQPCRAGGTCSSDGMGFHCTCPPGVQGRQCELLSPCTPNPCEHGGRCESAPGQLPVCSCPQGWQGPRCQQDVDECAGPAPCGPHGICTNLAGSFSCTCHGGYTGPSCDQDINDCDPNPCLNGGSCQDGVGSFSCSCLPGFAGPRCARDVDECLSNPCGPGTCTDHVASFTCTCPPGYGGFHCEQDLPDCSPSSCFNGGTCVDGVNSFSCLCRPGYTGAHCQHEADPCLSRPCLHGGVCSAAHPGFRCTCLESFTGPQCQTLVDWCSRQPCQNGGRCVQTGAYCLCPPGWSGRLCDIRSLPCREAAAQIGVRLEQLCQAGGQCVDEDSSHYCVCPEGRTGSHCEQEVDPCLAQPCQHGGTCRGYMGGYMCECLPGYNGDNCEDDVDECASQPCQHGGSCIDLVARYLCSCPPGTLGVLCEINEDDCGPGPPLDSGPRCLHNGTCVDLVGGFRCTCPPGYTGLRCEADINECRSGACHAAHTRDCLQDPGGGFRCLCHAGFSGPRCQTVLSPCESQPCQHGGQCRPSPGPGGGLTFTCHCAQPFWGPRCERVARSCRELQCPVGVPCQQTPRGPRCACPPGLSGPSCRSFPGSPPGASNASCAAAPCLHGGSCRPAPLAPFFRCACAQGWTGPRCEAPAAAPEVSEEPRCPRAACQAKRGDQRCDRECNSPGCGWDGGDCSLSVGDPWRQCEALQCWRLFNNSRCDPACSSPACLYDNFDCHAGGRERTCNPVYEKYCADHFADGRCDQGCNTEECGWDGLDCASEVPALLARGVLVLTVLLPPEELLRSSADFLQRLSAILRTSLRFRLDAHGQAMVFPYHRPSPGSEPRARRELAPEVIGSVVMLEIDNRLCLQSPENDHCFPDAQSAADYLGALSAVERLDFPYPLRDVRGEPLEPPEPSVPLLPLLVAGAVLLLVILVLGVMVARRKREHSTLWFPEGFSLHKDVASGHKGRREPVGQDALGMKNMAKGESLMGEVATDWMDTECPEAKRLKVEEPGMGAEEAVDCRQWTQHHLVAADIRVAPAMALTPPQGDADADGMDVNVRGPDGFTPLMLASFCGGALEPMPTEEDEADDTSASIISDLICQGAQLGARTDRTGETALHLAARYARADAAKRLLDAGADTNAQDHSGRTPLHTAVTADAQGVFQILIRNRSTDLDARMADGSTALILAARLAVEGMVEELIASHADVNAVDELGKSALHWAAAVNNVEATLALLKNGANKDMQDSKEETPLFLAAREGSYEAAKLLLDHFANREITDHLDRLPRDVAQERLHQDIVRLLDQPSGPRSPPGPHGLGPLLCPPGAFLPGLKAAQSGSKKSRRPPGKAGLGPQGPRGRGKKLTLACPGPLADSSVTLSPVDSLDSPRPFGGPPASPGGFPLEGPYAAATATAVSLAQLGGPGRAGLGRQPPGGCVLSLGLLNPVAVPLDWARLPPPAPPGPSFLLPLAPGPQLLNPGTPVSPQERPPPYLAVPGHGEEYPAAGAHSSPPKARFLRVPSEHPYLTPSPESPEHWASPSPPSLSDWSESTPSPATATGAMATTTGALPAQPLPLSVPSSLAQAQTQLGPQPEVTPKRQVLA
# [10] = probe aEGFR binding to arrayed compounds – biochemical, biotinylated probe, 635/667 nm fluorescence, primary screen (AID 1097); conditions: small-molecule microarray, higher = more signal;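 also: probe is a biotinylated anti-EGFR antibody binding compounds printed on slides; score combines fluorescence near 667 nm and signal to noise of each spot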
# [11] = system: Plasmodium falciparum Sir2 (PF13_0152, Sir2A); test: Plasmodium falciparum Sir2A binding compounds – biochemical, small-molecule microarray, 635 nm fluorescence, primary screen (AID 1098); conditions: fluorescence 635 nm, higher = more signal;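 also: score merges spot fluorescence intensity with its signal-to-noise ratio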
# [12] = probe aDKK1 binding to arrayed compounds – biochemical, biotinylated probe, 635/667 nm fluorescence, primary screen (AID 1099); conditions: small-molecule microarray, higher = more signal;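 also: score merges 667nm spot fluorescence with signal to noise across triplicate slides; reference of the scale not given here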
# [13] = probe aCHRDL2 binding to arrayed compounds – biochemical, biotinylated probe, 635/667 nm fluorescence, primary screen (AID 1100); conditions: small-molecule microarray, higher = more signal
# [14] = change in splice reporter luminescence, either direction, cell-based, HEK293, spliceosome inhibition project, primary screen (AID 1101); conditions: HEK293 splicing luciferase reporter, 24 h, higher = more signal, called active from +8 up or from −8 down;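 also: HEK293 cells carrying a splicing-competent luciferase reporter gene; test concentration not given here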
# [15] = target: Fibroblast growth factor 10 (Homo sapiens) (UniProt O15520); test: compounds binding fibroblast growth factor 10 – biochemical, small-molecule microarray, 635 nm fluorescence, primary screen (AID 1102); conditions: FGF10 binding, fluorescence 635 nm, higher = more signal
# Sequence of Fibroblast growth factor 10 (Homo sapiens) (O15520 whole entry, looked up): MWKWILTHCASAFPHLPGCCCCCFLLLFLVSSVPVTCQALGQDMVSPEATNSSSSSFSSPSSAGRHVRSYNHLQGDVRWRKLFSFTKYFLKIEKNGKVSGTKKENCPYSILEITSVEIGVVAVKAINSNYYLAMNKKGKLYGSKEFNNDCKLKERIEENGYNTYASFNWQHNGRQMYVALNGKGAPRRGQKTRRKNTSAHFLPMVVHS
# [16] = system: glycogen synthase kinase-3 (GSK3A per assay name; protocol says GSK3B); test: compounds binding glycogen synthase kinase-3 – biochemical, small-molecule microarray, 635 nm fluorescence, GSK3A, primary screen (AID 1103); conditions: fluorescence 635 nm, higher = more signal; also: the record names both GSK3A and GSK3B
# [17] = target: Epidermal growth factor receptor (Homo sapiens) (UniProt P00533); test: compounds binding epidermal growth factor receptor – biochemical, small-molecule microarray, 635 nm fluorescence, primary screen (AID 1104); conditions: EGFR binding, higher = more signal;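 also: score merges 667 nm emission intensity with spot signal to noise over triplicate slides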
# Sequence of Epidermal growth factor receptor (Homo sapiens) (P00533 whole entry, looked up): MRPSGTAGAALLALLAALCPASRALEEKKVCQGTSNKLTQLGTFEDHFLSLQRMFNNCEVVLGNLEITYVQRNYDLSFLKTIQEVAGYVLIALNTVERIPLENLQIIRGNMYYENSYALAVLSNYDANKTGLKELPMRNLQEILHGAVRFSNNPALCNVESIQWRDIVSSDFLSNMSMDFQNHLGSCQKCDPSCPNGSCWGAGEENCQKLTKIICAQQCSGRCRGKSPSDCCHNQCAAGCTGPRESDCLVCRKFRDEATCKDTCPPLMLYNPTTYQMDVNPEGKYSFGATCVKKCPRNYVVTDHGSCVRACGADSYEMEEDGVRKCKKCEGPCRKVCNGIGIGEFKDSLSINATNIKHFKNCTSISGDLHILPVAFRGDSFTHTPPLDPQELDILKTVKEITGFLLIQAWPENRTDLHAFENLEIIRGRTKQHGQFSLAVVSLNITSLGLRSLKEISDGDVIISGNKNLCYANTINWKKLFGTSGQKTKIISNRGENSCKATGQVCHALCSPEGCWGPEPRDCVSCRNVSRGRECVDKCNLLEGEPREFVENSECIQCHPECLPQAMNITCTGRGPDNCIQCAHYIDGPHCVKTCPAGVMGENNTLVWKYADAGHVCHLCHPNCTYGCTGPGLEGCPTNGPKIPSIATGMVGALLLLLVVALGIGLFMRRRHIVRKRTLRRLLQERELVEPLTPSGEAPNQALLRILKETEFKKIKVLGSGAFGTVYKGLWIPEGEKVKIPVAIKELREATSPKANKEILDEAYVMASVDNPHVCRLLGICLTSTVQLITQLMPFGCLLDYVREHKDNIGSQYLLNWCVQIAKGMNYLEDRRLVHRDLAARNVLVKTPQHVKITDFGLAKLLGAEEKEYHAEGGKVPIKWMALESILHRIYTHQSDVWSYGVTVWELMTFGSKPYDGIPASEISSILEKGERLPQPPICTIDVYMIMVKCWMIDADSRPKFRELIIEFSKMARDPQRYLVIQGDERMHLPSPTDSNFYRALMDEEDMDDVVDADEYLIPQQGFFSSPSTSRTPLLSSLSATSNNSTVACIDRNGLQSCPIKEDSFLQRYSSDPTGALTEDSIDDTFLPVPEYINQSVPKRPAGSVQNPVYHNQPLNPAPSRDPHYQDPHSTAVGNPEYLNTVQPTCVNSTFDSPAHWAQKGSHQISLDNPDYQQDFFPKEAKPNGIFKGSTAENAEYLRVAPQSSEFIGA
# [18] = target: Follistatin-related protein 3 (Homo sapiens) (UniProt O95633); test: compounds binding follistatin-related protein 3 – biochemical, small-molecule microarray, 635 nm fluorescence, primary screen (AID 1105); conditions: FSTL3 binding, higher = more signal;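 also: score merges emission near 667 nm and signal to noise per printed spot across three slides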
# Sequence of Follistatin-related protein 3 (Homo sapiens) (O95633 whole entry, looked up): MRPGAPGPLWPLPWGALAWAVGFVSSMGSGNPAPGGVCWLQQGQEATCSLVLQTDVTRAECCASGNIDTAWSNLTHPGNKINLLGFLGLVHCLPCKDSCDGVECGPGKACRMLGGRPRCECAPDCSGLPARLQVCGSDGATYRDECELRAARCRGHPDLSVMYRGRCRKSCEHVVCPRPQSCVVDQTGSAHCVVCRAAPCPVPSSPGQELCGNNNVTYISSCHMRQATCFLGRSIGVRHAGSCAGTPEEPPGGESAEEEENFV
# [19] = target: Dickkopf-related protein 1 (Homo sapiens) (UniProt O94907); test: small molecules binding DKK1 protein – biochemical, small-molecule microarray, 635 nm fluorescence scan, primary screen (AID 1106); conditions: higher = more signal;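 also: score merges emission near 667 nm with signal to noise over three replicate slides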
# Sequence of Dickkopf-related protein 1 (Homo sapiens) (O94907 whole entry, looked up): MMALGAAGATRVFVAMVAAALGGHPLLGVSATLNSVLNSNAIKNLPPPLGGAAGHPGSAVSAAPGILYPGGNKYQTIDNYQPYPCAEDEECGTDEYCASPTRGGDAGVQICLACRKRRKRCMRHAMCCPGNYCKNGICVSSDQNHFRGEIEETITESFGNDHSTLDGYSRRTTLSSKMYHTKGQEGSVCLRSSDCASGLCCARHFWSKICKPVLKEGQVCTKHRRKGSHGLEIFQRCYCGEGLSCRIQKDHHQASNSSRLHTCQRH
# [20] = system: Inhibin beta A chain (activin A); test: small molecules binding activin A – biochemical, small-molecule microarray, 635 nm fluorescence scan, primary screen (AID 1107); conditions: INHBA, higher = more signal;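 also: mouse activin A protein probed at 4.33 µg/mL on printed slides; score merges bound-protein fluorescence near 667 nm with spot signal-to-noise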
SMILES,composite z-score [1],z-score [2],z-score [3],z-score [4],composite z-score [5],z-score [6],composite z-score [7],composite z-score [8],composite z-score [9],composite z-score [10],composite z-score [11],composite z-score [12],composite z-score [13],z-score [14],composite z-score [15],composite z-score [16],composite z-score [17],composite z-score [18],composite z-score [19],composite z-score [20]
CCOC(=O)[C@@H]1CC=C2CC1C(=O)N1CCC[C@@H]1[C@H]2O[Si](C)(C)C(C)(C)C (stereo not given in full),-0.884 and -1.29,-0.541 (inactive) and -2.68 (inactive),-1.43 (inactive) and -19.5 (active),0.119 (inactive) and -1.52 (inactive),-0.664 and -0.302,-0.988 (inactive) and -0.253 (inactive),-0.0807 and -0.347,-0.462 and -0.414,-0.529 and -2.04,-0.218 and -0.273,-0.632 and -0.617,-0.0776 and -0.228,-0.0464 and -0.898,0.474 (inactive) and 0.337 (inactive),-0.182 and -1.24,-0.0945 and -1.32,-0.762 and -0.649,-0.552 and -0.744,0.055 and -0.0246,0.401 and 0.933
C=CCN(CCCC)C(=O)C(c1cccs1)N(CCOCCO)C(=O)/C=C\C(=O)O (stereo not given),-1.08 and 0.596,-1.98 (inactive) and -1.34 (inactive),-0.745 (inactive) and -0.342 (inactive),-0.604 (inactive) and -0.397 (inactive),0.657 and 2.51,1.02 (inactive) and 1.45 (inactive),-0.145 and -0.139,-1.73 and -0.798,-0.852 and -0.503,-0.236 and -0.148,1.66 and -1.5,0.103 and -0.18,0.792 and 0.161,-1.21 (inactive) and -1.32 (inactive),-1.19 and -0.522,-1.39 and -0.479,-2.24 and -0.346,-1.97 and -0.993,-1.56 and -1.03,-0.593 and 0.566
COC(=O)C1=C(C)N(Cc2ccccc2)[C@]23O[C@](C(=O)OC)(C(=O)N2[C@@H]1c1ccccc1)[C@@H](C(=O)OC)[C@H]3C(=O)OC,-0.584 and 0.5,0.464 (inactive) and 0.457 (inactive),-0.0252 (inactive) and -0.671 (inactive),0.667 (inactive) and 0.334 (inactive),0.19 and 0.0032,0.305 (inactive) and 0.28 (inactive),-0.277 and -0.259,-0.803 and 0.77,-1.21 and 0.287,-0.173 and -0.115,-0.16 and 0.25,-0.188 and -0.2,-0.248 and -0.593,-0.259 (inactive) and 0.0138 (inactive),0.393 and 0.372,-0.969 and 0.317,-0.574 and 0.608,-1.14 and 0.664,-0.0647 and 0.549,0.59 and 0.153
C[C@@H]1CN2[C@@H](CC[C@@H](C)[C@@H]2c2ccc(Br)cc2)C(=O)O1,-0.477 and -0.0962,0.327 (inactive) and -1.72 (inactive),0.398 (inactive) and -0.794 (inactive),1.74 (inactive) and -0.538 (inactive),-0.625 and 0.0053,0.0454 (inactive) and 0.082 (inactive),-0.166 and -0.18,0.0137 and 0.546,-0.307 and -0.733,-0.111 and -0.154,-0.638 and -0.597,-0.295 and -0.239,-0.211 and -0.583,-0.142 (inactive) and -1.21 (inactive),-0.0428 and 0.337,-0.534 and -0.046,0.167 and 0.49,-0.579 and -0.462,0.313 and 0.233,0.502 and 0.45
